This is an account of results in PubChem BioAssay AID651871 (Sanford-Burnham Center for Chemical Genomics, 2012).

The test deals with HL-1. Description: cardiomyocyte survival under oxidative or metabolic stress – cell-based, panel, H9c2 and HL-1, ATP luminescence, set 2, SAR follow-up (AID 651871).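 Note: cells exposed to stressor for 2 h before ATP readout; reference of the scale not given here.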 The note with it: H9c2/HL-1 cardiomyocytes, 2-deoxyglucose stress, with 2-deoxyglucose; run 7, at 79 µM (top of the series).

Structures are written as SMILES. Several values for one entry are separate records, joined by “and”; a condition that tells them apart may be missing. Equal values may be shown once.

As for `COc1ccc2c(c1OC)C(=O)N1c3ccccc3C(=O)N(Cc3cccc(Cl)c3Cl)C21` (stereo not drawn), the activity (protection/inhibition) is 48.9% and 20.1% and -9.92%.
On to `COc1ccc2nc(-c3cc(OC)c(OC)c(OC)c3)cc(C(=O)NCC(=O)Nc3ccc(C(C)=O)cc3)c2c1`, for which the activity (protection/inhibition) stood at 38%.
In the case of `CCOC(=O)c1cccc(NC(=O)CNC(=O)c2cc(-c3cc(OC)c(OC)c(OC)c3)nc3ccccc23)c1`, the activity (protection/inhibition) was 54.3%.
